# Data as given in PubChem BioAssay (NCATS).
# Inconclusive results are not listed. A call without a number means that no potency is given here. A number with no mark means an inactive call. The source made the active and inactive calls. Calls follow the shape of the dose curve; as a rule, active = well fitted inhibition curve with a large enough effect; inconclusive = small, poorly fitted or top-dose-only effect; inactive = no such curve, though single readings can be large or run the other way. Where a SMILES comes first, the peptide text is derived from it. The star is where a group is joined. βNA = c1ccc2cc(N*)ccc2c1; Cbz = O=C(OCc1ccccc1)*
# Test: Primary qHTS for inhibitors of nuclear receptor binding SET domain protein 2 (NSD2) in an RCH-ACV wild type WT cells (2C) (AID 1645877); also: nearly all actives have a fitted effect of over 70% in size
# Details: RCH-ACV (leukaemia line) NSD2 WT (2C) viability, CellTiter-Glo, 72 h; series mostly up to 44.9 µM
SMILES,"activity change, negative = cell killing",Potency
CC1(CO)CC(O)C2(C)CCC3(C)C(=CCC4C5(C=O)CCC(OC6OC(C(=O)O)C(O)C(O)C6OC6OC(C(=O)O)C(O)C(O)C6O)C(C)(C)C5CCC43C)C2C1 (stereo unspecified),-0.213% [at 9.23 µM],–
CC1=CC(=O)CC(C)(C)C1CO[C@@H]1O[C@H](CO)[C@@H](O)[C@H](O)[C@H]1O (stereo partly specified),–,inactive
CC(C)CC(NC(=O)OCc1ccccc1)C(=O)NC(CC(C)C)C(=O)NC(CCC(=O)O)C(=O)Nc1ccc2ccccc2c1 (stereo not drawn) (Cbz-Leu-Leu-Glu-βNA; configuration not given here),–,inactive
O=C(Cc1ccc(Cl)cc1)Nc1cnccc1C(=O)O,–,inactive
C[C@H]1CC[C@H]2[C@@H](C=C[C@@](C)(O)[C@]2(C)C(=O)CCO)C1,–,inactive
CC(C)=CCC/C(C)=C/CO[C@@H]1O[C@H](CO[C@@H]2O[C@@H](CO)[C@H](O)[C@H]2O)[C@@H](O)[C@H](O)[C@H]1O,–,inactive
COc1ccc(OC2OC(CO[C@@H]3O[C@@H](C)[C@H](O)[C@@H](O)[C@H]3O)C(O)C(O)C2O)cc1OC (stereo partly specified),–,inactive
C=C(C)[C@@]1(O)C[C@@]2(C)C(=CC1=O)CC[C@@H](O)[C@@H]2C,–,inactive
CC1=C2CC(O)(C(C)(C)O)C(O[C@@H]3O[C@H](CO)[C@@H](O)[C@H](O)[C@H]3O)CC(C)C2CC1=O (stereo partly specified),–,inactive
CC1=CC(=O)CC(C)(C)C1/C=C/C(C)OC1OC(COC2OCC(O)C(O)C2O)C(O)C(O)C1O (stereo unspecified),–,inactive
COC(=O)C1=CO[C@@H](O[C@@H]2O[C@H](CO)[C@@H](O)[C@H](O)[C@H]2O)[C@@H]2[C@@H](CO)[C@@H](O)C(O)[C@H]12 (stereo partly specified),–,inactive
